This is a sample that favours compounds with a hit; in the whole collection about 32% have one here.
CYP2C19 inhib – blockers of cytochrome P450 2C19 activity – biochemical, luminescence, ADME assay, primary screen | P33261 | CYP2C19 Supersomes, luciferin-H EGE luminescence, 30 min | inhibition, % at 5 µM | 96,000 tested, 21% active;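 active = CYP2C19 inhibition above a set limit at 5 µM in the primary screen, cut at about 50% in these data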
PostGolgi yeast – phenotypic screen on post-Golgi transport, primary screen. post-Golgi transport phenotypic cell assay. inhibition, % at 10 µM. 98,000 tested, 0.9% active;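 note: yeast cells grown in 1536-well plates; yeast grown about 18 h at 30C before absorbance read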
PostGolgi ctrl – growth inhibition of yeast control strain, primary screen, counter-screen for post-Golgi transport modulator project | efflux-deficient yeast background strain, growth absorbance A615, 16 h | 98,000 tested, 5% active | AID 738, 2007 | inhibition, % at 10 µM
CYP2C19 act – human CYP2C19 activators, primary screen, biochemical, luminescence; AID 1025, 2008; activation factor at 5 µM; 96,000 tested, under 10 active; Cytochrome P450 2C19 (Homo sapiens), P33261; recombinant CYP2C19, luciferin-H EGE luminescence; active compounds read high; 0 = fully inhibited enzyme, 1 = untreated enzyme;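 active = activation factor of at least 2 at 5 µM in the primary screen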
CYP2C9 inhib – blockers of cytochrome P450 2C9 activity – biochemical, luminescence, ADME assay, primary screen | P11712 | CYP2C9 Supersomes, luciferin-H conversion | inhibition, % at 5 µM | 96,000 tested, 20% active | AID 777, 2007;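 active = blocking of liver enzyme CYP2C9 beyond about 50% at 5 µM, limit read from the data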
Target sequence (P11712 whole entry, looked up): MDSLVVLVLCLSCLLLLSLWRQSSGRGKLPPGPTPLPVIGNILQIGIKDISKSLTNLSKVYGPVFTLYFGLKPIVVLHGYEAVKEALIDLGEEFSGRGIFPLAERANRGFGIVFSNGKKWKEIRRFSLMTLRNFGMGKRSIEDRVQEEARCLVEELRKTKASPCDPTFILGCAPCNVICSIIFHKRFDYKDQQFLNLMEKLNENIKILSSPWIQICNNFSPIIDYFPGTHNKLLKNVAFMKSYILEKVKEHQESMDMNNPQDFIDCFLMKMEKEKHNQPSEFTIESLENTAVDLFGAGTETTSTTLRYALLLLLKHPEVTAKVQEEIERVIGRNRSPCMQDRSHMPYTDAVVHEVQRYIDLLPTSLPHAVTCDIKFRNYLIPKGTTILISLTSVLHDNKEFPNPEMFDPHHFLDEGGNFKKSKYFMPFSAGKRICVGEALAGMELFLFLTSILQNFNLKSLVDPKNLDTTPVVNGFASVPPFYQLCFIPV
CYP2C9 activ – human CYP2C9 activators, primary screen, biochemical, luminescence; AID 1024, 2008; Cytochrome P450 2C9 (Homo sapiens), P11712; 96,000 tested, 1.4% active; activation factor at 5 µM; recombinant CYP2C9, luciferin-H conversion; active compounds read high; factor 1 = untreated enzyme, 0 = blocked;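 active = activation factor of 2 or more for CYP2C9 at a 5 µM dose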
Large screens that a line does not name were inactive. Cut-off read from the data, not from the text of the source, unless noted: active = inhibition above about 30%; inactive = the rest.

O=[N+]([O-])c1cc(S(=O)(=O)C(F)(F)F)ccc1Sc1nc2ccccc2s1	CYP2C19 inhib 63.0, PostGolgi yeast 40.8, PostGolgi ctrl 92.3, CYP2C9 inhib 50.8
Cn1ncc(Cl)c1C(=O)NC(=S)Nc1sc2c(c1C#N)CCCCC2	CYP2C9 inhib 63.1
CCOC(=O)c1ccc(NC(=O)CSc2nc3c(c(=O)n2C)SC(C)C3)cc1 (configuration not stated)	CYP2C9 inhib 51
CCOC(=O)c1cc2c(C)n(-c3ccc(C)cc3)c(C)c2ccc1=O	CYP2C9 inhib 58.9
CNC(=O)c1cc(S(=O)(=O)N(C)C)ccc1Cl	none
CC(C)c1nc2sc3c(SCC(=O)NCc4ccco4)ncnc3c2c2c1CCC2	CYP2C19 inhib 59, CYP2C9 inhib 70
CCOC(=O)c1c(NC(=O)CSc2nnc(-c3cccc(C)c3)n2CC)sc(C(C)=O)c1C	CYP2C9 inhib 94.3
O=C(c1ccc2ccccc2c1)N1CCN(c2ccc(C(F)(F)F)cn2)CC1	none
Cc1ccc(CNC(=O)C2CCC(=O)N2CCc2ccccc2)cc1 (configuration not stated)	none
CN(Cc1ccccc1)C(=O)CSc1nnc(-c2ccco2)n1-c1ccccc1	none
CCC(=O)N1CCCc2cc(S(=O)(=O)N3CCCc4ccccc43)ccc21	PostGolgi ctrl 35
CCCCOc1ccc(-c2nnc(-c3ccncc3)o2)cc1	CYP2C19 inhib 96, CYP2C9 inhib 54
CC(c1ccccc1)C1CC(=O)N(CC(=O)O)C1=O (configuration not stated)	none
CCc1ccccc1N(C)C(=O)CCc1nc(-c2ccc(C)cc2)no1	PostGolgi ctrl 44.4, CYP2C9 inhib 62.8
O=C1C(c2ccc(F)cc2)N(CC2COc3ccccc3O2)C(=O)CN1C1CCCCC1 (configuration not stated)	none
NC(=O)NC(Cc1ccccc1)C(=O)NCC1(N2CCCCC2)CCCCC1 (configuration not stated)	none
COc1cccc(C2N(c3ccccn3)C(=O)C3CCCN32)c1OC (configuration not stated)	none
Nc1cccc2c1C(=O)N(C(=O)c1cccc(S(=O)(=O)N3CCCCCC3)c1)C2=O	none
COc1ccc(NC(=O)c2nnn(Cc3cccc(F)c3)c2N)c(OC)c1	none
CCN1CCN(CCNC(=O)C2CCCN(Cc3nc(-c4cccc(Cl)c4)oc3C)C2)CC1 (configuration not stated)	none
CCn1c(CNC(=O)c2cccc(C)c2)nnc1SCC(=O)NC1CCCCC1C (configuration not stated)	none
O=C(CSc1nnc(-c2ccncc2)n1Cc1ccco1)Nc1nc(-c2ccccc2)cs1	none
CCCC(=O)c1c[nH]c(C(=O)NCCCN2CCOCC2)c1	none
C=CCN(CC=C)C(=S)Nc1ccccc1	none
CCCCOc1ccc(-c2nnn(C(C)C(=O)OCC)n2)cc1 (configuration not stated)	CYP2C9 inhib 68
O=C(c1cccc2c1C(=O)N(Cc1cccnc1)C2)N1CCN(c2ccccc2)CC1	none
CCOc1cccc(N2C(=O)CC(NCc3ccc(S(N)(=O)=O)cc3)C2=O)c1 (configuration not stated)	none
CCC(=O)Nc1nc2ccc3nc(C)sc3c2s1	none
CCCn1c(SCC(=O)Nc2cccc(C(=O)OC)c2)nnc1-c1cccnc1	CYP2C9 inhib 51
c1ccc(N(c2ccccc2)c2nc(N3CCOCC3)nc(N3CCOCC3)n2)cc1	none (no result: PostGolgi yeast, PostGolgi ctrl)
COc1cccc(Sc2ccccc2CN(C)C)c1	CYP2C19 inhib 72
CCc1nnc(NC(=O)CSc2nc3c(cc2C#N)CCCC3)s1	none
O=C(CSc1ncc(-c2ccccc2)[nH]1)Nc1cccc(O)c1	CYP2C19 inhib 62
Cc1ccc(C)c(C(=O)NC2CC(C)(C)NC(C)(C)C2)c1	CYP2C19 inhib 54
O=C1C2CCCN2C(c2ccccc2)N1c1ccc(Cl)cc1 (configuration not stated)	none (no result: CYP2C19 inhib, CYP2C19 act, CYP2C9 inhib, CYP2C9 activ)
COC(=O)c1ccc(C)c(NC(=O)Cc2coc3cc(OC)ccc23)c1	CYP2C19 inhib 95, CYP2C9 inhib 98
O=C(CSc1nnc(CN2CCOCC2)n1-c1ccccc1)Nc1ccc(Cl)cc1	none (no result: CYP2C19 inhib, CYP2C19 act, CYP2C9 inhib, CYP2C9 activ)
O=C(N/N=C1/CCCc2ccccc21)C(c1ccccc1)c1ccccc1	none
O=C1CCC(=O)N1CNc1ccccn1	none
CC(C)(C)NC(=O)C(c1ccccn1)N(C(=O)c1ccc2c(c1)OCCO2)C1CCCC1 (configuration not stated)	PostGolgi ctrl 31
O=C1/C(=C\c2cccs2)N=C(c2cccs2)N1Nc1ccccc1	CYP2C9 inhib 57.8
COC(=O)c1cccc(NC(=O)CSc2nnc(COc3cccc(C)c3)n2C)c1	none
CCOC(=O)c1c(-c2cccc([N+](=O)[O-])c2)csc1NC(=O)C1CC1	CYP2C9 inhib 75.9
O=c1nc(/C=C/c2cc([N+](=O)[O-])ccc2Cl)cc(C(F)(F)F)[nH]1	CYP2C9 inhib 81
O=C(NCCc1ccccc1)C1CCN(S(=O)(=O)N2CCCC2)CC1	PostGolgi yeast 33
Cc1ccc(C2(C(F)(F)F)NC(=O)N3CCCN=C3S2)cc1 (configuration not stated)	CYP2C19 inhib 76
COc1ccc(C(=O)COC(=O)CCn2nnc(-c3cccs3)n2)cc1	none
COC(=O)[C@@H](NC(=O)Nc1ccccc1F)C(C)C	none
CCc1cccc(CC)c1NC(=O)CSc1nnc(C(C)C)n1CC	none
CC1CN(C(=O)COc2ncnc3ccccc23)CC(C)O1 (configuration not stated)	none
O=C1CC2(CON=C2c2ccc(F)cc2)C(=O)N1c1ccc(F)cc1 (configuration not stated)	CYP2C19 inhib 89.2, PostGolgi ctrl 32.9, CYP2C9 inhib 51.4
Cc1cccc(NC(=S)NN(Cc2ccccc2)c2ccccc2)c1C	none
O=C(CN1CCC(n2nnc3cc(C(F)(F)F)ccc32)CC1)Nc1ccc2c(c1)OCCO2	CYP2C19 inhib 82, CYP2C9 inhib 87
C=CCc1cccc2cc(C(=O)NCc3ccc(C(=O)OCC)o3)c(=O)oc12	none
CN(CC(=O)Nc1cccc2c1CCCC2)S(=O)(=O)c1ccc(Br)cc1	none
Cc1c(N=C/C=C2\N(C)c3ccccc3C2(C)C)c(=O)n(-c2ccccc2)n1C	CYP2C19 inhib 73.6
NC(=O)C1(N2CCCCC2)CCN(CC(=O)Nc2ccccc2-c2ccccc2)CC1	none
CCOC(=O)c1c(NC(=O)Cc2cccs2)sc(C(=O)N2CCCCC2)c1C	CYP2C19 inhib 65, CYP2C9 inhib 65
COc1ccc(-c2cc(C(F)(F)F)nc(SCC(=O)NCc3cccs3)n2)cc1	none
CCOC(=O)CC1(CC(=O)OCC)NC(=O)c2c(C)sc(C(=O)OCC)c2N1	CYP2C19 inhib 96
CCc1nnc(NC(=O)CSc2nnc(-c3cc4ccccc4cc3O)n2CC)s1	CYP2C19 inhib 51.5, CYP2C9 inhib 89.9
CCOC(=O)c1cnc(SCC(=O)Nc2ccc3c(c2)OCCO3)nc1N	CYP2C9 inhib 69

Assay outcomes as filed in PubChem.
